PubChem BioAssay AID651601 (Sanford-Burnham Center for Chemical Genomics, 2012)
Active and inactive are the calls of the source.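 Rule for the calls: active = CXCR6 mean IC50 below 15 µM, and neither CCR6 nor CXCR5 mean IC50 under five times that; inactive = the rest.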

The molecules below were run against C-X-C chemokine receptor type 5 (Homo sapiens) (UniProt P32302) (assay: antagonist selectivity across CCR6, CXCR5 and CXCR6 – cell-based, CHO-K1 PathHunter beta-arrestin, luminescence, selectivity assay for CXCR6 antagonist project, profiling panel (AID 651601)). Settings: antagonist mode, mean of runs.
Chain of C-X-C chemokine receptor type 5 (Homo sapiens) (P32302 whole entry, looked up): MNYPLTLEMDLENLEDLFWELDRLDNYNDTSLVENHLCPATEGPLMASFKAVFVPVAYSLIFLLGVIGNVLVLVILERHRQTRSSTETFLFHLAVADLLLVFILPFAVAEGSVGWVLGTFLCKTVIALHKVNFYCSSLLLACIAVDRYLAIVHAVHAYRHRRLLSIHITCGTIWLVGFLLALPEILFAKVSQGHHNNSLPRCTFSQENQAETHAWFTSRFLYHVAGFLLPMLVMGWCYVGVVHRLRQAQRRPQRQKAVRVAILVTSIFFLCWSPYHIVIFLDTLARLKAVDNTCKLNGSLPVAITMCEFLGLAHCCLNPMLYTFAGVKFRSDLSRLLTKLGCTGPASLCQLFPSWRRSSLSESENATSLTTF

outcome, inactive:
COc1cc(C(=O)NC2CC3CCCC(C2)N3CC(=O)Nc2ccccc2)cc(OC)c1OC (stereo unspecified), O=C(CN1C2CCCC1CC(NC(=O)c1ccccc1)C2)Nc1ccccc1 (stereo unspecified), COc1cccc(C(=O)NC2CC3CCCC(C2)N3CC(=O)Nc2ccc(N(C)C)cc2)c1 (stereo unspecified), O=C(CN1C2CCCC1CC(NC(=O)c1ccccc1)C2)Nc1ccccc1C(F)(F)F (stereo unspecified), COc1cccc(C(=O)NC2CC3CCCC(C2)N3CC(=O)Nc2ccccc2C(F)(F)F)c1 (stereo unspecified), CN(C)c1ccc(NC(=O)CN2C3CCCC2CC(NC(=O)c2ccccc2)C3)cc1 (stereo unspecified)
